In all, about 16,000 sequences were measured (“e-score”: median about -0.044, highest 2% from about 0.38 on). Only a selection was taken, and the highest values are over-represented in it overall.
Target: T1, GST-NbGlk1(82-244) (Nicotiana benthamiana)
T1 chain: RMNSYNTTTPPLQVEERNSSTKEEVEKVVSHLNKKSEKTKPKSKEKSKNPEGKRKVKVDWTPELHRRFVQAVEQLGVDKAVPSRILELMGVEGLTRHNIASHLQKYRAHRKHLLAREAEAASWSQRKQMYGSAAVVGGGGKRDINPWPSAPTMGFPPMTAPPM
Assay: protein-binding microarray; NbGlk1 is a Golden2-like transcription factor of Nicotiana benthamiana; high values mean tight binding
Conditions: protein: recombinant; tags: GST (pTH6838); dsDNA, one strand shown

**Q.** Which binding signal does the source give for AGAAATAT here?
**A.** 0.3621 ± 0.00196 E-score

**Q.** How did the binding signal turn out when ATACGCGC was run?
**A.** 0.223 ± 0.0538 E-score

**Q.** How did the binding signal turn out when AGTATTTG was run?
**A.** 0.208 ± 0.054 E-score

**Q.** With ATTCCCTG as the sequence, how does the binding signal read?
**A.** 0.323 ± 0.0549 E-score

**Q.** How did the binding signal turn out when ATATCCGA was run?
**A.** 0.4021 ± 0.00123 E-score

**Q.** Which binding signal does the source give for AGATTTGC here?
**A.** 0.4695 ± 0.00449 E-score

**Q.** How did the binding signal turn out when AAGGGATT was run?
**A.** 0.3179 ± 0.00237 E-score

**Q.** Which binding signal does the source give for ATAATCCA here?
**A.** 0.354 ± 0.0347 E-score

**Q.** Which binding signal does the source give for AATCCGTC here?
**A.** 0.39 ± 0.0333 E-score

**Q.** For ATAAATCC, which binding signal is on record?
**A.** 0.244 ± 0.0187 E-score

**Q.** How did the binding signal turn out when ATGATCGC was run?
**A.** 0.232 ± 0.0162 E-score

**Q.** How did the binding signal turn out when ATGATATC was run?
**A.** 0.4224 ± 0.000678 E-score

**Q.** How did the binding signal turn out when ATACGCAA was run?
**A.** 0.311 ± 0.105 E-score

**Q.** How did the binding signal turn out when CAAAAATC was run?
**A.** 0.399 ± 0.00565 E-score

**Q.** How did the binding signal turn out when AGAATCAA was run?
**A.** 0.342 ± 0.0419 E-score

**Q.** For ACTGTAAA, which binding signal is on record?
**A.** 0.2014 ± 0.00123 E-score

**Q.** Which binding signal does the source give for AAAAAAAT here?
**A.** 0.286 ± 0.0488 E-score

**Q.** With ATATATCG as the sequence, how does the binding signal read?
**A.** 0.276 ± 0.0574 E-score

**Q.** For AAGATCCG, which binding signal is on record?
**A.** 0.332 ± 0.0135 E-score

**Q.** With AACGCAAT as the sequence, how does the binding signal read?
**A.** 0.344 ± 0.0179 E-score

**Q.** Which binding signal does the source give for AGAAAATC here?
**A.** 0.4794 ± 0.0015 E-score

**Q.** How did the binding signal turn out when AGAATATA was run?
**A.** 0.267 ± 0.0326 E-score

**Q.** For AGTAAATC, which binding signal is on record?
**A.** 0.241 ± 0.0671 E-score

**Q.** AGATCTCG was tested. Which binding signal did it give?
**A.** 0.431 ± 0.0229 E-score

**Q.** How did the binding signal turn out when ATTCGCTC was run?
**A.** 0.231 ± 0.0553 E-score

**Q.** ATTCCTTG was tested. Which binding signal did it give?
**A.** 0.228 ± 0.115 E-score

**Q.** With ATTTTGCG as the sequence, how does the binding signal read?
**A.** 0.293 ± 0.0239 E-score

**Q.** Which binding signal does the source give for ATCCCGAG here?
**A.** 0.211 ± 0.027 E-score

**Q.** For ATCCTGAG, which binding signal is on record?
**A.** 0.23 ± 0.00887 E-score

**Q.** How did the binding signal turn out when ATTCCCCC was run?
**A.** 0.37 ± 0.0231 E-score

**Q.** How did the binding signal turn out when ATCCGCAG was run?
**A.** 0.223 ± 0.00544 E-score

**Q.** Which binding signal does the source give for AAAGATAC here?
**A.** 0.21 ± 0.0674 E-score

**Q.** Which binding signal does the source give for AGAATCAT here?
**A.** 0.359 ± 0.0327 E-score

**Q.** ATGATTTG was tested. Which binding signal did it give?
**A.** 0.257 ± 0.0544 E-score

**Q.** With ATATTGTG as the sequence, how does the binding signal read?
**A.** 0.235 ± 0.0938 E-score

**Q.** How did the binding signal turn out when AATCTGCA was run?
**A.** 0.414 ± 0.00858 E-score

**Q.** Which binding signal does the source give for ATTCTTAG here?
**A.** 0.253 ± 0.0124 E-score

**Q.** Which binding signal does the source give for AAATCCTT here?
**A.** 0.392 ± 0.0185 E-score

**Q.** AGATACTG was tested. Which binding signal did it give?
**A.** 0.33 ± 0.00398 E-score

**Q.** For AGATCTGG, which binding signal is on record?
**A.** 0.364 ± 0.0182 E-score

**Q.** Which binding signal does the source give for ATCTGTAG here?
**A.** 0.3 ± 0.055 E-score

**Q.** For AATCACAT, which binding signal is on record?
**A.** 0.265 ± 0.0229 E-score

**Q.** With AAAGTAAT as the sequence, how does the binding signal read?
**A.** 0.215 ± 0.0195 E-score

**Q.** AATATTTC was tested. Which binding signal did it give?
**A.** 0.34 ± 0.0237 E-score

**Q.** How did the binding signal turn out when AAATTTGC was run?
**A.** 0.224 ± 0.0355 E-score

**Q.** With ATATCCAC as the sequence, how does the binding signal read?
**A.** 0.393 E-score

**Q.** Which binding signal does the source give for AGCGAGAT here?
**A.** 0.269 ± 0.0866 E-score

**Q.** AGAAATCA was tested. Which binding signal did it give?
**A.** 0.3794 ± 0.00281 E-score

**Q.** With ATATATTA as the sequence, how does the binding signal read?
**A.** 0.229 ± 0.0313 E-score

**Q.** For CAATCGTA, which binding signal is on record?
**A.** 0.235 ± 0.0447 E-score

**Q.** Which binding signal does the source give for AGGATTTG here?
**A.** 0.383 ± 0.0174 E-score

**Q.** How did the binding signal turn out when AAGGATTA was run?
**A.** 0.278 ± 0.0334 E-score

**Q.** Which binding signal does the source give for ATATCTGG here?
**A.** 0.401 ± 0.00925 E-score

**Q.** With ATTACACG as the sequence, how does the binding signal read?
**A.** 0.268 ± 0.0173 E-score

**Q.** For ACAGATTA, which binding signal is on record?
**A.** 0.362 ± 0.0124 E-score

**Q.** For ACGGGAAT, which binding signal is on record?
**A.** 0.324 ± 0.00778 E-score

**Q.** Which binding signal does the source give for AATCTGGT here?
**A.** 0.443 ± 0.0103 E-score

**Q.** With ATCTCGAC as the sequence, how does the binding signal read?
**A.** 0.34 ± 0.0977 E-score

**Q.** How did the binding signal turn out when ATCCTATC was run?
**A.** 0.258 ± 0.104 E-score

**Q.** ATCTTTCC was tested. Which binding signal did it give?
**A.** 0.218 ± 0.0881 E-score

**Q.** Which binding signal does the source give for ATTGTGCG here?
**A.** 0.2 ± 0.0823 E-score

**Q.** With ACGATCTA as the sequence, how does the binding signal read?
**A.** 0.252 ± 0.0264 E-score

**Q.** For AGAATAAT, which binding signal is on record?
**A.** 0.206 ± 0.0577 E-score

**Q.** For AGAATCGA, which binding signal is on record?
**A.** 0.342 ± 0.0111 E-score

**Q.** ATTTTCAC was tested. Which binding signal did it give?
**A.** 0.34 ± 0.0212 E-score

**Q.** ATGTGATA was tested. Which binding signal did it give?
**A.** 0.231 ± 0.0239 E-score

**Q.** ATAGGAAT was tested. Which binding signal did it give?
**A.** 0.275 ± 0.0501 E-score

**Q.** Which binding signal does the source give for AAGATATG here?
**A.** 0.352 ± 0.0302 E-score

**Q.** For ATATCTCG, which binding signal is on record?
**A.** 0.435 ± 0.0109 E-score

**Q.** How did the binding signal turn out when ATATCCCC was run?
**A.** 0.36 ± 0.0106 E-score

**Q.** For CAATATCA, which binding signal is on record?
**A.** 0.299 ± 0.00874 E-score

**Q.** AATCAATC was tested. Which binding signal did it give?
**A.** 0.25188 ± 0.000161 E-score

**Q.** Which binding signal does the source give for AGATATTC here?
**A.** 0.451 ± 0.0112 E-score

**Q.** Which binding signal does the source give for ATATCGGG here?
**A.** 0.343 ± 0.0169 E-score

**Q.** How did the binding signal turn out when ATATCAAC was run?
**A.** 0.287 ± 0.0867 E-score

**Q.** For ATCTCTGC, which binding signal is on record?
**A.** 0.311 ± 0.0301 E-score

**Q.** For ATTCGAAA, which binding signal is on record?
**A.** 0.208 ± 0.0296 E-score

**Q.** With ACAGATTC as the sequence, how does the binding signal read?
**A.** 0.429 ± 0.0275 E-score

**Q.** Which binding signal does the source give for ATCTTTTG here?
**A.** 0.24 ± 0.0872 E-score

**Q.** For ACGAAAAT, which binding signal is on record?
**A.** 0.272 ± 0.0271 E-score

**Q.** How did the binding signal turn out when AATCAAGT was run?
**A.** 0.233 ± 0.1 E-score

**Q.** Which binding signal does the source give for AAGCGATC here?
**A.** 0.294 ± 0.0444 E-score

**Q.** With ATTACGCG as the sequence, how does the binding signal read?
**A.** 0.332 ± 0.0406 E-score

**Q.** Which binding signal does the source give for ATCTCTGG here?
**A.** 0.205 ± 0.0181 E-score

**Q.** Which binding signal does the source give for ATCTCGTA here?
**A.** 0.376 ± 0.0288 E-score

**Q.** How did the binding signal turn out when ATAGATAT was run?
**A.** 0.394 ± 0.0151 E-score

**Q.** AATCGCGG was tested. Which binding signal did it give?
**A.** 0.317 ± 0.0232 E-score

**Q.** CAAATTTC was tested. Which binding signal did it give?
**A.** 0.232 ± 0.00396 E-score

**Q.** With ATTTGCAC as the sequence, how does the binding signal read?
**A.** 0.305 ± 0.0821 E-score

From PMC5836133, “The intracellular immune receptor Rx1 regulates the DNA-binding activity of a Golden2-like transcription factor”
